Anthrax LF prot – blocks Bacillus anthracis lethal factor protease. multiplex microsphere protease cleavage assay, LF. inhibition, % at 10 µM. hit rate 0.12% among 360,000. AID 588501; also: plate controls were buffer without enzyme for full effect and enzyme alone for no effect
Autofluor counter – compound fluorescence in toxin protease inhibitor counterscreen; compound autofluorescence counterscreen, microsphere flow cytometry; stronger effect = higher value; fluorescence intensity (no concentration beside the values); hit rate 3.1% among 360,000; in the data active = fluorescence intensity above about 16000; inconclusive = no clear call, values can overlap the other calls
BoNT F protease – blocks Botulinum neurotoxin F light chain protease; AID 588497; inhibition, % at 10 µM; hit rate 0.22% among 360,000; Multiplex microsphere protease cleavage assay, flow cytometry; in the data active = inhibition above about 35%, passing the limit was not always enough; inconclusive = no clear call, values can overlap the other calls; also: plate controls were buffer without enzyme for full effect and enzyme alone for no effect
BoNT-A LC inh2 – inhibitors of Botulinum neurotoxin A light chain protease; multiplex microsphere protease substrate cleavage, flow cytometry; inhibition, % at 10 µM; hit rate 0.17% among 360,000; also: plate controls were buffer without enzyme for full effect and enzyme alone for no effect
PriA SSB inh – K. pneumoniae PriA-SSBct interaction inhibition. AlphaScreen SSBct-PriA binding, biotinylated peptide. inhibition, % at 33 µM. hit rate 0.6% among 430,000. AID 1272365; in the data active = inhibition mostly above about 37%, no sharp cut-off; inactive = mostly below about 20%;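 also: plate controls were negative control peptide for no effect and reference peptide for full effect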
MazF activator – activators of E. coli MazEF toxin-antitoxin RNase. P0AE70. FAM/BHQ RNA-DNA oligo cleavage fluorescence, 5 h. activation, % at 20 µM. hit rate 0.32% among 350,000; in the data active = activation above about 50%
An asterisk follows results filed as active; ? = inconclusive; · = no result given. A selection: hits, their analogues and other compounds. The true share with any hit is near 3.3%. Rule as the data show it, unless noted: active = inhibition above about 30%; inconclusive = no clear call, values can overlap the other calls; inactive = below that.

SMILES	Anthrax LF prot	Autofluor counter	BoNT F protease	BoNT-A LC inh2	PriA SSB inh	MazF activator
Cc1ccc(NC(=O)Nc2ccc(F)cc2F)c(OC(F)F)c1	-4	4071	-4	0	-7	4
CCOC(=O)CCC(=O)N1CCN(c2ncnc3c2nnn3-c2ccc(Cl)cc2)CC1	·	·	·	·	-16	·
CCN1/C(=C/c2sc(-c3ccccc3C)c[n+]2C)Sc2ccccc21	7	4354	3	8	·	22
COc1ccc(C(=O)COC(=O)CN2CC(=O)Oc3ccccc32)cc1Br	3	4184	2	0	80*	2
COc1cc(C(=O)NCCn2nc(-c3ccc(F)cc3)ccc2=O)c([N+](=O)[O-])cc1OC	·	·	·	·	21	·
O=c1c2ncccc2n(Cc2ccc(Cl)c(Cl)c2)c(=O)n1Cc1ccc2c(c1)OCO2	·	·	·	·	-2	·
O=C(COC(=O)c1cncc(Br)c1)NC1CCCCCC1	25	4808	2	31*	-26	11
CCC(C)(C(=O)NC1CCCC1)N(Cc1ccco1)C(=O)c1ccc2c(c1)OCO2 (configuration not stated)	-4	17659*	-1	-2	0	-9
CSc1ccccc1NC(=O)C1CCCO1 (configuration not stated)	1	22505*	2	2	-8	1
COc1ccccc1NC(=O)CSc1nnc(-c2ccc(C)cc2)n1Cc1ccco1	·	·	·	·	47	·
COc1ccc(C2SCC(=O)Nc3c2c(=O)[nH]n3C2CCCCCC2)cc1OC (configuration not stated)	-9	18575*	3	?	-10	-7
O=c1[nH]cnc2c1cnn2CCO	·	·	·	·	1	·
CCOC(=O)CC(C)(C)C(C)=NNc1ccc([N+](=O)[O-])cc1[N+](=O)[O-]	·	·	·	·	44*	·
CC(=NCc1cccnc1)c1c(O)n(-c2ccc(C)cc2)c(=O)[nH]c1=O	0	8276	11	2	-8	4
Cc1ncoc1C(=O)Nc1ccc(Oc2ccccc2)cc1	-3	19937*	-2	3	-15	4
Cn1c(=O)n(C)c2cc(/C=C3/NC(=O)N(Cc4ccccc4)C3=O)ccc21	-7	20142*	0	1	-20	18
CN(C(=O)c1ccc(=O)n(Cc2ccc(F)cc2)n1)c1ccccc1	·	·	·	·	4	·
CCOc1ccc(-c2cn3c(CC(=O)NN4CCN(C)CC4)csc3n2)cc1	·	·	·	·	4	·
C=CCN1C(=O)/C(=C2/Sc3ccccc3N2CCCS(=O)(=O)O)SC1=S	2	4172	-34	-2	12	-11
CCC(=NCc1ccco1)c1c(C(F)(F)F)[nH]n(-c2nc3ccccc3s2)c1=O	-3	6635	-14	-2	-3	-17
CC(=O)n1cc(C2C(=O)CC(C)(C)CC2=O)c2ccccc21	-2	21921*	6	3	-17	6
COCCCn1c(NS(=O)(=O)c2ccc(C)cc2)c(S(=O)(=O)c2ccc(C)cc2)c2nc3ccccc3nc21	·	·	·	·	59*	·
O=C(NCCOc1ccccc1)NCCC(O)c1ccoc1 (configuration not stated)	·	·	·	·	-14	·
COc1ccc(C)cc1S(=O)(=O)N(C)CC(=O)N1CCC(C(N)=O)CC1	4	4376	2	0	-8	14
CCOC(=O)CCn1cc(-c2nc(-c3ccc(OC)c(F)c3)no2)ccc1=O	·	·	·	·	-10	·
SMILES	Anthrax LF prot	Autofluor counter	BoNT F protease	BoNT-A LC inh2	PriA SSB inh	MazF activator
O=C(Nc1ccn2nccc2c1)c1cccc2ccccc12	·	·	·	·	3	·
COC(=O)/C(C#N)=C/c1ccc(-c2ccc(S(N)(=O)=O)cc2)o1	4	4467	-6	1	-4	6
Cn1c(=O)oc2ccc(S(=O)(=O)N3CC(n4cc(-c5ccccc5)nn4)C3)cc21	·	·	·	·	-6	·
CCn1c(CSc2nc3ccccc3s2)nnc1SCC(=O)OC(C)(C)C	-2	16941*	-6	-3	-7	-1
CN(C)CC#CCNC(=O)c1cccc(Br)c1	·	·	·	·	-8	·
CCOC(=O)Cn1cc(C=C2C(=O)N(C)C(=O)N(C)C2=O)c2ccccc21	22	3338	40*	-1	3	-115
O=C(Nc1ccccc1-c1nc2ccccc2s1)c1ccc(Br)o1	-3	23088*	0	0	-5	-1
O=C(c1ccc(Cl)s1)N1CCC(CSC2=NCCS2)CC1	·	·	·	·	5	·
O=C(Cc1c(F)cccc1Cl)NCCC(O)C1CCOCC1 (configuration not stated)	·	·	·	·	1	·
O=c1sc2ccccc2n1CCOc1ccccc1	-3	23573*	-4	-2	-59	1
Cc1ccc(-n2ncc3c(=O)n(Cc4cccnc4)cnc32)cc1	-3	19270*	-3	1	-4	-8
O=C(CSCc1ccccc1)NCCn1ccnc1-c1ncccn1	·	·	·	·	42*	·
